Test results from PubChem BioAssay (NCATS).
Results filed as inconclusive are left out. Unmarked numbers belong to inactive results. Active and inactive are the calls of the source. The call rests on the fitted dose curve; in most records, active means well fitted curve in the direction sought with a large enough effect; inconclusive means small, poorly fitted or top-dose-only effect, or another doubt; inactive means no such curve, though single readings can be large; an effect the other way counts as inactive or inconclusive.

assay: Quantitative High-Throughput drug screen in 47 multiple myeloma cell lines against the NCATS MIPE library collection: NCIH929_DSMZ cell viability assay (AID 1918978); details: NCI-H929 myeloma viability, CellTiter-Glo ATP, 48 h; series mostly up to 45.8 µM; viability, % of control: at the top concentration; further: nearly all actives have a fitted effect of over 35% in size; further: potency means the concentration at half of the fitted maximal effect
How it was run: (§1)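 500 cells/well per myeloma line exposed to pinned MIPE 4.0 compounds for 48 h at 37 °C, 5% CO2. Viability read as ATP by CellTiter-Glo luminescence, normalised to DMSO-only (100%) and media-only (0%) wells.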

**Q.** Which “viability, % of control” value does the source give for `COc1ccc(CC2SC(=O)NC2=O)cc1C(=O)NCc1ccc(C(F)(F)F)cc1` (stereo not drawn) here?
**A.** Its value is 72.9%.

**Q.** For `Cc1ccc(CN2CCNCC2)cc1NC(=O)CNc1ccc(F)c(F)c1`, which “viability, % of control” value is on record?
**A.** Its value is 121%.

**Q.** For `Nc1cccc(-c2cc3c(Oc4cccc(O)c4)ncnc3[nH]2)c1`, which Potency is on record?
**A.** Its Potency is 23.5 µM (active).

**Q.** Which Potency does the source give for `NC(=O)c1c(OCc2c(F)cc(Br)cc2F)nsc1NC(=O)NCCCCN1CCCC1` here?
**A.** Its Potency is 9.35 µM (active).

**Q.** Which Potency does the source give for `CCN(CC)CCCCNc1ncc2cc(-c3cc(OC)cc(OC)c3)c(NC(=O)NC(C)(C)C)nc2n1` here?
**A.** Its Potency is 11.8 µM (active).

**Q.** Which Potency does the source give for `CNC(=O)CN1CCC(Oc2cc3c(Nc4cccc(Cl)c4F)ncnc3cc2OC)CC1` here?
**A.** The Potency was 0.059 µM (active).

**Q.** Which Potency does the source give for `Nc1ccn([C@@H]2O[C@H](CO)[C@H](O)C2(F)F)c(=O)n1` here?
**A.** Its Potency is 0.264 µM (active).

**Q.** Which “viability, % of control” value does the source give for `CC(=O)OCCN1C(=O)c2c(C)nc3ccc(S(=O)(=O)N4CCOCC4)cc3c2C1=O` here?
**A.** Its value is 125%.

**Q.** With `COc1cccc(Nc2c(C(N)=O)cnc3c(C)cc(S(=O)(=O)c4cccc(C(=O)N(C)C)c4)cc23)c1` as the compound, how does the “viability, % of control” value read?
**A.** The value was 120% [at 23.2 µM].

**Q.** With `NCC(=O)Nc1ccc(-n2nc(C(F)(F)F)cc2-c2ccc3c(ccc4ccccc43)c2)cc1` as the compound, how does the Potency read?
**A.** Its Potency is 16.6 µM (active).

**Q.** For `Clc1cccc(-n2nnnc2NCc2ccccc2Oc2ccccn2)c1Cl`, which “viability, % of control” value is on record?
**A.** The value was 102%.

**Q.** For `Cc1cc(Nc2cc(CN3CCOCC3)c3nc(C)c(Cc4ccc(Cl)cc4F)n3n2)n[nH]1`, which Potency is on record?
**A.** The Potency was 26.4 µM (active).

**Q.** With `Cc1c(NC(=O)OC[C@@H]2COCCN2)cn2ncnc(Nc3ccc4c(cnn4Cc4cccc(F)c4)c3)c12` as the compound, how does the Potency read?
**A.** The Potency was 18.7 µM (active).

**Q.** Which “viability, % of control” value does the source give for `COc1c(N2C[C@@H]3CCCN[C@H]3C2)c(F)cc2c(=O)c(C(=O)O)cn(C3CC3)c12` here?
**A.** The value was 116%.

**Q.** With `NC(=O)c1cccc2cn(-c3ccc([C@@H]4CCCNC4)cc3)nc12` as the compound, how does the Potency read?
**A.** Its Potency is 20.9 µM (active).

assay: Quantitative High-Throughput drug screen in 47 multiple myeloma cell lines against the NCATS MIPE library collection: OCIMY1_PLB cell viability assay (AID 1918979); details: OCI-MY1 myeloma viability, CellTiter-Glo ATP, 48 h; series mostly up to 45.8 µM; viability: at the top concentration; further: nearly all actives have a fitted effect of over 35% in size
How it was run: as §1

**Q.** With `COc1ccc(-n2nc(C(N)=O)c3c2C(=O)N(c2ccc(N4CCCCC4=O)cc2)CC3)cc1` as the compound, how does the “viability” value read?
**A.** Its value is 106%.

**Q.** With `COc1cccc(-c2ccc(NC(=O)C3=C(C(=O)O)CCC3)c(F)c2)c1` as the compound, how does the “viability” value read?
**A.** Its value is 111%.

**Q.** Which “viability” value does the source give for `COC(=O)C[C@](O)(CCCC(C)(C)O)C(=O)O[C@@H]1C(OC)=C[C@]23CCCN2CCc2cc4c(cc2[C@H]13)OCO4` here?
**A.** Its value is 98.9%.

**Q.** For `CN(C)CC(C)(C)CNc1nn2c(-c3ccccc3)nnc2cc1C1CCC1`, which “viability” value is on record?
**A.** The value was 115%.

**Q.** With `CCCCCCCCCC(=O)N[C@@H](Cc1c[nH]c2ccccc12)C(=O)N[C@H](CC(N)=O)C(=O)N[C@@H](CC(=O)O)C(=O)N[C@@H]1C(=O)NCC(=O)N[C@@H](CCCN)C(=O)N[C@@H](CC(=O)O)C(=O)N[C@H](C)C(=O)N[C@@H](CC(=O)O)C(=O)NCC(=O)N[C@H](CO)C(=O)N[C@@H]([C@@H](C)CC(=O)O)C(=O)N[C@@H](CC(=O)c2ccccc2N)C(=O)O[C@@H]1C` as the compound, how does the “viability” value read?
**A.** The value was 112%.

**Q.** For `CC1(C)O[C@@H]2C[C@@H]3[C@H]4C[C@@H](F)C5=CC(=O)C=C[C@]5(C)[C@@]4(F)[C@@H](O)C[C@]3(C)[C@]2(C(=O)CO)O1`, which “viability” value is on record?
**A.** Its value is 94.3%.

**Q.** Which “viability” value does the source give for `CS(=O)(=O)c1ccc(-c2cnc(N)c(C(=O)Nc3ccccc3)n2)cc1` here?
**A.** Its value is 103%.

**Q.** Which “viability” value does the source give for `C[C@]12CC[C@H](O)CC1=CCC1C2CC[C@]2(C)C(n3cnc4ccccc43)=CCC12` (stereo partly drawn) here?
**A.** The value was 94.8%.

**Q.** For `Cc1ccc(CN2CCNCC2)cc1NC(=O)CNc1ccc(F)c(F)c1`, which “viability” value is on record?
**A.** The value was 95.5%.

**Q.** With `Nc1cccc(-c2cc3c(Oc4cccc(O)c4)ncnc3[nH]2)c1` as the compound, how does the “viability” value read?
**A.** The value was 87.9%.

**Q.** Which “viability” value does the source give for `CCN(CC)CCCCNc1ncc2cc(-c3cc(OC)cc(OC)c3)c(NC(=O)NC(C)(C)C)nc2n1` here?
**A.** The value was 82.8%.

**Q.** For `Cc1c(Cn2c(C)nc3c(C(=O)O)cc(N4CCOCC4)cc32)cccc1C(F)(F)F`, which “viability” value is on record?
**A.** The value was 118%.

**Q.** For `Clc1cccc(-n2nnnc2NCc2ccccc2Oc2ccccn2)c1Cl`, which “viability” value is on record?
**A.** Its value is 115%.

**Q.** Which “viability” value does the source give for `Cc1c(NC(=O)OC[C@@H]2COCCN2)cn2ncnc(Nc3ccc4c(cnn4Cc4cccc(F)c4)c3)c12` here?
**A.** Its value is 91.5%.

**Q.** With `CC1COC2(CCN(c3nc(=O)c4cc(C(F)(F)F)cc([N+](=O)[O-])c4s3)CC2)O1` (stereo not drawn) as the compound, how does the “viability” value read?
**A.** The value was 120%.

**Q.** With `Cc1cn2cc(C(=O)N(C)CCO)cc(N[C@@H]3CCOc4cccc(C)c43)c2n1` as the compound, how does the “viability” value read?
**A.** The value was 115%.

**Q.** For `O=c1c2ccccc2nc2n1CCc1c-2[nH]c2ccccc12`, which “viability” value is on record?
**A.** The value was 110%.

**Q.** Which “viability” value does the source give for `CC(C)(O)CCc1ccc(OCc2cc(-c3cccc(OC(F)F)c3)c3ncccc3c2)cc1` here?
**A.** The value was 126%.

assay: Quantitative High-Throughput drug screen in 47 multiple myeloma cell lines against the NCATS MIPE library collection: MM1S_ATCC cell viability assay (AID 1918980); details: MM1S myeloma viability, CellTiter-Glo ATP luminescence, 48 h; series mostly up to 45.8 µM; viability (% of control): at the top concentration; further: nearly all actives have a fitted effect of over 45% in size; further: potency means the concentration at half of the fitted maximal effect
How it was run: as §1

**Q.** Which Potency does the source give for `CNc1nccc(-c2cccnc2Oc2cc(C(=O)Nc3cccc(C(F)(F)F)c3)ccc2C)n1` here?
**A.** Its Potency is 18.7 µM (active).

**Q.** With `COc1cccc(-c2ccc(NC(=O)C3=C(C(=O)O)CCC3)c(F)c2)c1` as the compound, how does the Potency read?
**A.** Its Potency is 3.72 µM (active).

**Q.** Which Potency does the source give for `CCCCN1CCC(CNC(=O)c2c3n(c4ccccc24)CCCO3)CC1` here?
**A.** The Potency was 3.72 µM (active).

**Q.** With `COC(=O)C[C@](O)(CCCC(C)(C)O)C(=O)O[C@@H]1C(OC)=C[C@]23CCCN2CCc2cc4c(cc2[C@H]13)OCO4` as the compound, how does the “viability (% of control)” value read?
**A.** Its value is 137%.

**Q.** Which Potency does the source give for `CN(C)CC(C)(C)CNc1nn2c(-c3ccccc3)nnc2cc1C1CCC1` here?
**A.** Its Potency is 0.166 µM (active).

**Q.** Which Potency does the source give for `CC1(C)O[C@@H]2C[C@@H]3[C@H]4C[C@@H](F)C5=CC(=O)C=C[C@]5(C)[C@@]4(F)[C@@H](O)C[C@]3(C)[C@]2(C(=O)CO)O1` here?
**A.** Its Potency is 0.0118 µM (active).

**Q.** With `CS(=O)(=O)c1ccc(-c2cnc(N)c(C(=O)Nc3ccccc3)n2)cc1` as the compound, how does the Potency read?
**A.** The Potency was 9.35 µM (active).

**Q.** For `C[C@]12CC[C@H](O)CC1=CCC1C2CC[C@]2(C)C(n3cnc4ccccc43)=CCC12` (stereo partly drawn), which “viability (% of control)” value is on record?
**A.** Its value is 115%.

**Q.** For `Cc1ccc(CN2CCNCC2)cc1NC(=O)CNc1ccc(F)c(F)c1`, which Potency is on record?
**A.** Its Potency is 2.64 µM (active).

**Q.** For `Nc1cccc(-c2cc3c(Oc4cccc(O)c4)ncnc3[nH]2)c1`, which Potency is on record?
**A.** The Potency was 3.32 µM (active).

**Q.** Which Potency does the source give for `NC(=O)c1c(OCc2c(F)cc(Br)cc2F)nsc1NC(=O)NCCCCN1CCCC1` here?
**A.** The Potency was 2.96 µM (active).

**Q.** With `CCN(CC)CCCCNc1ncc2cc(-c3cc(OC)cc(OC)c3)c(NC(=O)NC(C)(C)C)nc2n1` as the compound, how does the Potency read?
**A.** Its Potency is 20.9 µM (active).

**Q.** With `CNC(=O)CN1CCC(Oc2cc3c(Nc4cccc(Cl)c4F)ncnc3cc2OC)CC1` as the compound, how does the Potency read?
**A.** The Potency was 0.0105 µM (active).

**Q.** With `Nc1ccn([C@@H]2O[C@H](CO)[C@H](O)C2(F)F)c(=O)n1` as the compound, how does the Potency read?
**A.** Its Potency is 0.0187 µM (active).

**Q.** Which Potency does the source give for `Cc1c(Cn2c(C)nc3c(C(=O)O)cc(N4CCOCC4)cc32)cccc1C(F)(F)F` here?
**A.** Its Potency is 0.0662 µM (active).

**Q.** For `Clc1cccc(-n2nnnc2NCc2ccccc2Oc2ccccn2)c1Cl`, which “viability (% of control)” value is on record?
**A.** The value was 101%.

**Q.** With `Cc1cc(Nc2cc(CN3CCOCC3)c3nc(C)c(Cc4ccc(Cl)cc4F)n3n2)n[nH]1` as the compound, how does the Potency read?
**A.** Its Potency is 20.9 µM (active).

**Q.** Which “viability (% of control)” value does the source give for `CC1COC2(CCN(c3nc(=O)c4cc(C(F)(F)F)cc([N+](=O)[O-])c4s3)CC2)O1` (stereo not drawn) here?
**A.** The value was 116%.

**Q.** For `CC=CC1=C(C(=O)O)N2C(=O)[C@H](NC(=O)[C@H](N)c3ccc(O)cc3)[C@@H]2SC1`, which Potency is on record?
**A.** Its Potency is 14.8 µM (active).

**Q.** Which Potency does the source give for `CC(C)(O)CCc1ccc(OCc2cc(-c3cccc(OC(F)F)c3)c3ncccc3c2)cc1` here?
**A.** Its Potency is 14.8 µM (active).
